In all, about 330,000 compounds went through this assay and about 10,000 (3%) were called active.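 The calls were made as follows: active = inhibition of at least 50% at 8 µM in the primary screen; inactive = the rest.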 The sample as a whole holds a higher share of actives than the screen did.
target: Protein Mdm4 (Homo sapiens) + E3 ubiquitin-protein ligase Mdm2 (Homo sapiens) (UniProt O15151+Q00987); assay: disruptors of Mdm2/MdmX RING complex – cell-based, luminescence, split luciferase, SaOS-2, uHTS, primary screen (AID 485346); details: SaOS-2 split-luciferase Mdm2/MdmX complementation, at 8 µM, hits give high values
Sequence (O15151 whole entry, looked up): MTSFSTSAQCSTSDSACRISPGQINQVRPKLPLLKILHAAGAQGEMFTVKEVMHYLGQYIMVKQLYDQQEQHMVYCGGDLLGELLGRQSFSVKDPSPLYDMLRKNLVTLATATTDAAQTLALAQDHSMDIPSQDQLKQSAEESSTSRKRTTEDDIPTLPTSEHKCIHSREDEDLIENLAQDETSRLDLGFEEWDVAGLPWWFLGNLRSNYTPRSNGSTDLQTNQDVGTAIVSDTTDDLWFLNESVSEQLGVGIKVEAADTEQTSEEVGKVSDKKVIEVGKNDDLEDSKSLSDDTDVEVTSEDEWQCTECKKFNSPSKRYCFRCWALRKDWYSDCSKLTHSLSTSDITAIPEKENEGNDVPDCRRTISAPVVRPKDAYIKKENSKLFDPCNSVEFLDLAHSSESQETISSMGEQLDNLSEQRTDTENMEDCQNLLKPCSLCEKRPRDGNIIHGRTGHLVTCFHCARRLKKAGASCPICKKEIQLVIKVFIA
Sequence (Q00987 whole entry, looked up): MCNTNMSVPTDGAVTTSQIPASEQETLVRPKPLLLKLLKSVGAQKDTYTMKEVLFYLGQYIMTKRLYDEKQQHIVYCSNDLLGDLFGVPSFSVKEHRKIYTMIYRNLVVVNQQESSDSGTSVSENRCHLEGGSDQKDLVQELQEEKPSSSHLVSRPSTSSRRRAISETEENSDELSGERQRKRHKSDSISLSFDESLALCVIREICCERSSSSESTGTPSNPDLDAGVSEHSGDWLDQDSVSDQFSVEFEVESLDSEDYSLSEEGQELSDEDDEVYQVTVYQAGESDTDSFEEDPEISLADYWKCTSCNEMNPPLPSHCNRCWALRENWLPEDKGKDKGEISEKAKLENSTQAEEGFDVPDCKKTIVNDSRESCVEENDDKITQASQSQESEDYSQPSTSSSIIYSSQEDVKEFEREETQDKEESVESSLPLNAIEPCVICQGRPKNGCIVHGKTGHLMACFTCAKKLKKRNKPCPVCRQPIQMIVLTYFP

inhibition, inactive:
CC1=C(C(=O)OCc2ccccc2)C(c2ccc(C(F)(F)F)cc2)NC(=O)N1CCCCCC(=O)O (stereo unspecified) 4.93%
CN(C)Cc1c(C(=O)N/N=C/c2ccccc2OCc2ccc(F)cc2)nnn1-c1nonc1N 14.6%
Cc1csc(NC(=O)c2ccc(C)s2)n1 -81.3%
Cn1nccc1NS(=O)(=O)c1ccc(F)cc1 -11.5%
Cc1cc(-c2ccc(S(=O)(=O)N3CCc4ccccc4C3)s2)on1 -2.71%
N#Cc1cccc(CSc2ncnc(N)n2)c1 7.81%
CCN(CC)S(=O)(=O)c1ccc2c3c(cccc13)C(=O)S2 39.8%
C[C@@]12C(=O)N(c3cccc(Br)c3)C(=O)N1[C@H](c1ccc(Cl)cc1)[C@@H]1C(=O)N(C3CCCCC3)C(=O)[C@@H]12 49.2%
COc1ccc2c(c1)c1nc3n(c(=O)c1n2CC(=O)Nc1ccccc1)CCS3 41.9%
C=CCOCCN(C)C1=NS(=O)(=O)c2ccccc21 5.66%
N/C(=N\OC(=O)Cc1ccccc1[N+](=O)[O-])c1ccc(Br)cc1 -0.461%
O=S(=O)(NCCS(=O)(=O)N1CCN(c2ccccc2)CC1)c1ccc(F)cc1 23.9%
Cc1sc(NC(=O)C2=COCCO2)c(C#N)c1C -49.9%
C=CCNc1cnn(-c2ccc(C)cc2)c(=O)c1Cl -8.88%
Nc1ccc(C(=O)NCc2ccccc2)cc1 3.98%
O=C(Cc1ccc(S(=O)(=O)N2CCOCC2)s1)NCCOc1ccccc1F 11.2%
Cc1ccc(N2C(=O)CC(Sc3ncn[nH]3)C2=O)cc1 (stereo unspecified) 7.7%
O=C(O)CC12CC3CC(C1)CC(n1ncc(NCc4ccc(F)cc4)c(Cl)c1=O)(C3)C2 -8.77%
COCc1nnc(NC(=O)c2ccc3c(c2)OCO3)s1 -40.4%
CCC1CCCCN1CCCNC(=O)Cn1nc(-c2ccccc2)ccc1=O (stereo unspecified) 5.14%
Cc1ccc(N(NC(=O)C(C)(C)O)C(=O)c2ccccc2)cc1C -3.58%
COc1cccc(C(=O)Nc2nc3ccc(S(C)(=O)=O)cc3s2)c1 -20.5%
CC(C)[C@@H]1COC(c2cccc(C3=N[C@H](C(C)C)CO3)c2)=N1 -13.9%
COc1ccc(S(=O)(=O)NCCc2c[nH]c3ccccc23)cc1OC 6.22%
CCOC(=O)C1=C(c2ccccc2)NC(=O)NC1c1cc(OCC)c(O)c([N+](=O)[O-])c1 (stereo unspecified) -2.5%
CN(C)S(=O)(=O)c1ccc(N2CCCC2)c(C(=O)Nc2ccc(Br)cc2F)c1 16.4%
COc1ccccc1NC(=O)CN(c1ccccc1OC)S(=O)(=O)c1ccccc1 -19.5%
Cc1cc(C)c2nc(N3CCC(C(=O)NCCN4CCOCC4)CC3)sc2c1 16.2%
CC(NC(=O)COC(=O)C1CCN(S(=O)(=O)c2ccccc2C(F)(F)F)CC1)c1ccccc1 (stereo unspecified) -7.62%
NS(=O)(=O)c1ccc(CCNC(=O)CN2C(=O)c3ccccc3S2(=O)=O)cc1 27.9%
CC(C)c1ccc(NC(=O)C2CCCN(S(=O)(=O)c3cccnc3)C2)cc1 (stereo unspecified) 20.9%
O=C(NCc1ccncc1)c1cccc(NS(=O)(=O)c2ccc(F)c(F)c2)c1 -23.7%
Cc1cccc(NC(=O)CN2CCN(CC(=O)NCC3(N4CCCCC4)CCCCC3)CC2)c1C -24.2%
COc1ccc(CC(=O)NCC(=O)N/N=C/c2cc(Br)ccc2OC)cc1 41.6%
C[C@@H](O)c1nc2ccccc2n1N -21.5%
O=C(NCCc1ccccc1)C1CCN(S(=O)(=O)c2ccc(Br)s2)CC1 18.6%
O=C(Nc1cc(C(F)(F)F)ccc1Cl)C(=O)N1CCCCC1 4.88%
COCc1cc(=O)[nH]c(SC)n1 5.54%
COc1ccc(CCN(C)C(=O)C23CC4CC(CC(Cl)(C4)C2)C3)cc1OC 27.9%
CCN(CC)CCCN=Cc1c(O)n(-c2ccc(C)cc2)c(=O)c2ccccc12 -22.5%
Nc1nonc1-n1nnc(C(=O)N/N=C\c2ccncc2)c1CN1CCCCC1 3.58%
Cc1cccc2cc(CN(Cc3cccs3)C(=S)NCc3ccco3)c(=O)[nH]c12 19.1%
O=C1CCC[C@@H]2CC(N3CCCCC3)C[C@@H]3CCN1[C@H]23 (stereo partly specified) -0.366%
COc1ccc(S(=O)(=O)N2CCOCC2)cc1NC(=O)Cc1coc2cc(C)ccc12 3.68%

inhibition, active:
CC1CN(C(=O)CCC(=O)NCCCN2CCC(Cc3ccccc3)CC2)c2cc(Cl)ccc2O1 (stereo unspecified) 90.6%
Cc1ccc(N(Cc2cc(=O)[nH]c3ccccc23)C(=O)CCl)cc1 100%
CCc1nc(C)cn1S(=O)(=O)c1cc([N+](=O)[O-])ccc1Cl 66.2%
COc1cc(/C=N/NC(=O)Nc2ccccc2)ccc1OCCOc1ccccc1C 63.8%
Cc1cccc(-n2c(C)cc(/C=N\NC(=O)c3cccs3)c2C)c1 67.2%
COc1ccc(-c2cc(C(=O)N(C)CC(=O)Nc3ccccc3Cl)c3ccccc3n2)cc1OC 54.1%
Cc1nc2ccccc2nc1N/N=C/c1ccc(O)cc1O 77.6%
COc1ccc(Br)cc1C(=O)NC(=S)Nc1cc(-c2nc3ccccc3[nH]2)ccc1C 81.4%
COC(=O)C1=CN(C)C=C(C(=O)OC)C1c1ccc(Cl)cc1Cl 67.5%
Clc1cccc(Cl)c1OCCOCCNCc1ccccc1 89.2%
CCCCN1C(=O)/C(=C/C=C2/C=Cc3ccccc3N2CC)SC1=S 64.7%
CC(=O)Nc1ccc(NC(=O)C2CCCN(S(=O)(=O)c3ccc(Cl)cc3)C2)cc1 (stereo unspecified) 55.6%
